# Assay results taken from the supplement of paper PMC10382584, “Macrocyclization of linear molecules by deep learning to facilitate macrocyclic drug candidates discovery” (Nature Communications, 2023).
# Compound: Cc1cnc(Nc2ccc(OCCN3CCCC3)cc2)nc1Nc1cccc(S(=O)(=O)NC(C)(C)C)c1 [Fedratinib]
# Assay: percent of DMSO control binding (KINOMEscan); higher = weaker binding / less inhibition; extreme values may be limits of the assay
# Details: concentration: 100 nM
# Chain of UniProt Q9UIK4 (Q9UIK4 whole entry, looked up): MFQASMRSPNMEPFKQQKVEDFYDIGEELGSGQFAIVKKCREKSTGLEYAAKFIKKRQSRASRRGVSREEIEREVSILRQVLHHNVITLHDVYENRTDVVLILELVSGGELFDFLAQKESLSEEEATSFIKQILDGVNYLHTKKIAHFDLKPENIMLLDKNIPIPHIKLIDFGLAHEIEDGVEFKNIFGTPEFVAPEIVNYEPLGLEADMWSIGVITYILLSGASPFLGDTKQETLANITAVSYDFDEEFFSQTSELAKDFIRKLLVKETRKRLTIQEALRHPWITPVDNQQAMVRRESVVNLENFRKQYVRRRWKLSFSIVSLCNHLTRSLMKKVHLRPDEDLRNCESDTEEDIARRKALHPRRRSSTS
# Chain of UniProt Q02779 (Q02779 whole entry, looked up): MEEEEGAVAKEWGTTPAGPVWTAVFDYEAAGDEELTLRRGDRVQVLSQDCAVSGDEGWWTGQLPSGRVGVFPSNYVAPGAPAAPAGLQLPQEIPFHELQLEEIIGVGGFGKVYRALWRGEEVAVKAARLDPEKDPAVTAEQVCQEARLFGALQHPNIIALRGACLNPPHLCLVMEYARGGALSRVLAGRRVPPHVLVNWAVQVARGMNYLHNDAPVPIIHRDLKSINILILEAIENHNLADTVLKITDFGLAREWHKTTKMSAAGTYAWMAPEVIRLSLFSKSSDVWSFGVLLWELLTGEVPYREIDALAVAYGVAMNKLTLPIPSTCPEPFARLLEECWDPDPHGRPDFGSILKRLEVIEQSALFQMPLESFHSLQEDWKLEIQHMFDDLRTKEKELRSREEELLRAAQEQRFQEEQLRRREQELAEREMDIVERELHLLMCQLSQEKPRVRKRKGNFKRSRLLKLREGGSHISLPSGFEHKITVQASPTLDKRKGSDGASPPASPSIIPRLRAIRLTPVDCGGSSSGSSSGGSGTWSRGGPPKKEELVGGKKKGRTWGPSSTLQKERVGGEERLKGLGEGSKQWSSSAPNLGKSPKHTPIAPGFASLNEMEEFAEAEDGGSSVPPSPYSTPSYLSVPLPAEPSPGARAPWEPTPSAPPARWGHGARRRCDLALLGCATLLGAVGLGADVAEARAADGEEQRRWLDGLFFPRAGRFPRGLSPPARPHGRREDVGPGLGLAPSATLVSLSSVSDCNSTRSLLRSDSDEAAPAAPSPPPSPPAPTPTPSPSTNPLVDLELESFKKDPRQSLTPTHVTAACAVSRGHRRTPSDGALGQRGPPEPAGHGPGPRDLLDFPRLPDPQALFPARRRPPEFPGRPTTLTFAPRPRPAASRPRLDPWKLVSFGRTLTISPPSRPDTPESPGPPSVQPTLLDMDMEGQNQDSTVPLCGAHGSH
# Chain of UniProt Q9NSY1 (Q9NSY1 whole entry, looked up): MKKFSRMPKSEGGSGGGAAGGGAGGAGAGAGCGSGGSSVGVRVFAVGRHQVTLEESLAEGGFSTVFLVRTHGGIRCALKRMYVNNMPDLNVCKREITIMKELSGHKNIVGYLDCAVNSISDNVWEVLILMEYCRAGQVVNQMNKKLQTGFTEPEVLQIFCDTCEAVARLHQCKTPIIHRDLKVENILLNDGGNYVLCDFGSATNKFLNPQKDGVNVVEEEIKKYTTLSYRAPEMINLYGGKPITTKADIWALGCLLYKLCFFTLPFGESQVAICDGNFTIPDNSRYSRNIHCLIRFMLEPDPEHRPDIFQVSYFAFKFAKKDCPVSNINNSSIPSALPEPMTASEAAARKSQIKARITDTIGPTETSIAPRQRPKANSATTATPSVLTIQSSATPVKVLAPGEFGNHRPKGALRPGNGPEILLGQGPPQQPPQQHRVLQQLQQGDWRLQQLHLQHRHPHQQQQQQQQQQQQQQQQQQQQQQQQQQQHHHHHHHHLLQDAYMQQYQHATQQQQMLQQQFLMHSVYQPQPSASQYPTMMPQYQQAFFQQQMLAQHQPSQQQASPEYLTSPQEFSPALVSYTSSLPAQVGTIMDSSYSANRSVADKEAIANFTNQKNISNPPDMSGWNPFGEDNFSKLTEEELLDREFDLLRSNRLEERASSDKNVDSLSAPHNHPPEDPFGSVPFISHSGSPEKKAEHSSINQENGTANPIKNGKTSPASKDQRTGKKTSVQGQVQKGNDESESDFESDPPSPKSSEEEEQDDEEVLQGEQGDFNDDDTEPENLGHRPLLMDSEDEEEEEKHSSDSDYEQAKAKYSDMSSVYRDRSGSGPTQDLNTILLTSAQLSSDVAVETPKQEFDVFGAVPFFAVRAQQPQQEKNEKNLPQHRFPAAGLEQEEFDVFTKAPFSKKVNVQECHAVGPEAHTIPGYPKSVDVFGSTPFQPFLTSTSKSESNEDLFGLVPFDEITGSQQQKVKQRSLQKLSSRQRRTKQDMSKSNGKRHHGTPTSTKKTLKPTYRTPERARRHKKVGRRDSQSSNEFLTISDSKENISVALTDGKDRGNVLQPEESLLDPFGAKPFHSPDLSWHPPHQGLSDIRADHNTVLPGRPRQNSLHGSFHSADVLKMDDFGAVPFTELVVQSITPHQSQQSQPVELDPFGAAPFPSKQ
# Chain of UniProt Q15303 (Q15303 whole entry): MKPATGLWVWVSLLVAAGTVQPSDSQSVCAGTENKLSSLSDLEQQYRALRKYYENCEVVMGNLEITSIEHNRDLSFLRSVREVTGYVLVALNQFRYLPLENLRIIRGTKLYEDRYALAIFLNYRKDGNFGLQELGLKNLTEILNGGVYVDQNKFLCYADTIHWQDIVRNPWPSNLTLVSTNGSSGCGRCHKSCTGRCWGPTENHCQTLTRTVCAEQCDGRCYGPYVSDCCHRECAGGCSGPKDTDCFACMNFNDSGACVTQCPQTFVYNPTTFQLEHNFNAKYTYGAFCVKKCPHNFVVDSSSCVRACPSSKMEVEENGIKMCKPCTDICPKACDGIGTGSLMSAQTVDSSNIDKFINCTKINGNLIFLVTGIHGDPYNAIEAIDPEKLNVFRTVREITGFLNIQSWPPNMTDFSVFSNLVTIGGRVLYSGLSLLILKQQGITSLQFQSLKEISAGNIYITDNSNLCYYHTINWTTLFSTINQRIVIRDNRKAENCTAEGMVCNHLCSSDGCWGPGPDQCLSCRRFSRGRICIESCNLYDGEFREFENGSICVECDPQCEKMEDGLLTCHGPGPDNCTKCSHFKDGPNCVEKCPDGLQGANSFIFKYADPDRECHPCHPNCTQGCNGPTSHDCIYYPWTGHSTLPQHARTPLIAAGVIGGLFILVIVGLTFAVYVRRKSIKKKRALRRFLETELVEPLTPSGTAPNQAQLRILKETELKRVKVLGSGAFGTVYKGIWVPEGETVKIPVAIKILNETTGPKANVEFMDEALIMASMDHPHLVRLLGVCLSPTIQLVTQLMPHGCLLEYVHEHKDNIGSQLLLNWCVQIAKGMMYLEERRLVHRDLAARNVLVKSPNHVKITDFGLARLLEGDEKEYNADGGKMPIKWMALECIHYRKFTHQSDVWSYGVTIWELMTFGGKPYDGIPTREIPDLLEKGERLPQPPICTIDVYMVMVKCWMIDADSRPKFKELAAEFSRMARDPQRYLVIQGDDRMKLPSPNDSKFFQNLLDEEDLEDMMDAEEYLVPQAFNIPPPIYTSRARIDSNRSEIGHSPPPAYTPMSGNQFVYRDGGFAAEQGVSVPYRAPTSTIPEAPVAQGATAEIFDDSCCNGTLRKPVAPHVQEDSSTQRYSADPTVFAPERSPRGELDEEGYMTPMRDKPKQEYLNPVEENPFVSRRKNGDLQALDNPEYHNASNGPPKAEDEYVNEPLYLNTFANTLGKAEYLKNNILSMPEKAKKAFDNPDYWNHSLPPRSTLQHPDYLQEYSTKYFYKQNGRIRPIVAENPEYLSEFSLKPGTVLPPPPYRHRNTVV
# Chain of UniProt Q06187 (Q06187 whole entry): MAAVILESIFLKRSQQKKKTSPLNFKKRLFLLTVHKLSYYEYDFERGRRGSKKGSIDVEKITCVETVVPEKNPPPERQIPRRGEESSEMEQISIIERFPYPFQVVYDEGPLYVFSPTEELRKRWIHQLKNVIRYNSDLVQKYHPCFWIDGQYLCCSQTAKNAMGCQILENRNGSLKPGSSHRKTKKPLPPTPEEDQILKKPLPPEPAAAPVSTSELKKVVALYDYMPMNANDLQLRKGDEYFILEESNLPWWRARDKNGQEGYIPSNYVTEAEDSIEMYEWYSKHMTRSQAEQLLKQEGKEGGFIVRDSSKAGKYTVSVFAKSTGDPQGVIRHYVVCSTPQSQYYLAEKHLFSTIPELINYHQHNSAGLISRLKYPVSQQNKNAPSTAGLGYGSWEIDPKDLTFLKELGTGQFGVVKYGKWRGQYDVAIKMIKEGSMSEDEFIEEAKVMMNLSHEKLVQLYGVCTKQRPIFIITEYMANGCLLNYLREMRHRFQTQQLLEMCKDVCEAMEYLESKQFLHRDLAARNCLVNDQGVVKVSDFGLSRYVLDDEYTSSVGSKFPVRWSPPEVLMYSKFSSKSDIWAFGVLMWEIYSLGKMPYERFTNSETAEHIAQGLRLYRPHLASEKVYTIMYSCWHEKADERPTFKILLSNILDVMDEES
# Chain of UniProt O96013 (O96013 whole entry, looked up): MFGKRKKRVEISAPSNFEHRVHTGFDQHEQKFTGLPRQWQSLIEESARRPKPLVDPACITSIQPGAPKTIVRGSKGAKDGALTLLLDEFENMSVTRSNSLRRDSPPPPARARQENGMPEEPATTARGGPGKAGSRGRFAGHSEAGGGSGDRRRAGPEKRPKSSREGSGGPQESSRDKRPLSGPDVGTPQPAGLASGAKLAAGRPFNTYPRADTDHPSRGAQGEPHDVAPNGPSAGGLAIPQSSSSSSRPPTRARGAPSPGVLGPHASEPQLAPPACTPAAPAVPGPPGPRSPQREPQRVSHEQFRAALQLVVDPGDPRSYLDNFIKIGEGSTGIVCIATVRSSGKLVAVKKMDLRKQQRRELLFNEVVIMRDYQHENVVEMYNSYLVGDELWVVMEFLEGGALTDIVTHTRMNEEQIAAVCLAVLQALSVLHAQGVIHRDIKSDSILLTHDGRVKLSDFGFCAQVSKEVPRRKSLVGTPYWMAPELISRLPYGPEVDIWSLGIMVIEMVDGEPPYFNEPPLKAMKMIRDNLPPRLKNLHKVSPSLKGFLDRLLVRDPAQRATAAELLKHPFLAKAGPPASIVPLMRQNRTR
row,Target,percent of DMSO control binding [%]
1,MTOR (UniProt P42345),87
2,AMPK-alpha1 (UniProt Q13131),100
3,RSK1(Kin.Dom.1-N-terminal) (UniProt Q15418),89
4,ROS1 (UniProt P08922),88
5,MAP3K4 (UniProt Q9Y6R4),77
6,CAMKK2 (UniProt Q96RR4),100
7,EGFR(S752-I759del) (UniProt P00533),88
8,CDC2L5 (UniProt Q14004),78
9,EGFR(G719C) (UniProt P00533),100
10,RPS6KA5(Kin.Dom.1-N-terminal) (UniProt O75582),100
11,MLK2 (UniProt Q02779),78
12,WEE2 (UniProt P0C1S8),100
13,BRAF(V600E),95
14,ERBB4 (UniProt Q15303),100
15,TAK1 (UniProt O43318),81
16,BTK (UniProt Q06187),87
17,DAPK2 (UniProt Q9UIK4),16
18,ACVR2A (UniProt P27037),100
19,ALK(C1156Y) (UniProt Q9UM73),57
20,PRKCH,100
21,DCAMKL2 (UniProt Q8N568),97
22,IGF1R (UniProt P08069),100
23,BRK (UniProt Q13882),87
24,ERBB3 (UniProt P21860),97
25,MYLK2 (UniProt Q9H1R3),100
26,PAK4 (UniProt O96013),100
27,BIKE (UniProt Q9NSY1),7.4
28,FLT4 (UniProt P35916),100
29,RSK1(Kin.Dom.2-C-terminal) (UniProt Q15418),93
